The panel holds about 79,000 compounds, 15% with a hit somewhere; the sample as a whole holds those more often. A number with no mark means an inactive call. Activity calls are given as the source filed them. No stated cut-off is given here; in the data, active means growth inhibition above about 70%; inactive means the rest. Where a SMILES comes first, the peptide text is derived from it. The star is where a group is joined. Boc = CC(C)(C)OC(=O)*; OSu = O=C1CCC(=O)N1O*

From PubChem BioAssay (NCI) come the findings set out here.

Assay [1] in a line: NCI Yeast Anticancer Drug Screen. Data for the rad50 strain (AID 155).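 Further: 0% = growth of vehicle-only cultures of the same strain.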 The following applies: S. cerevisiae rad50 strain growth inhibition; at 50.0 µM; stronger effect = higher value. The method in brief:
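Relative growth inhibition (compound vs vehicle) was measured in yeast with a defined repair-gene alteration.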

The nature of assay [2]: NCI Yeast Anticancer Drug Screen. Data for the mec2-1 strain (AID 157). Conditions: S. cerevisiae mec2-1 strain, at 50.0 µM, stronger effect = higher value. The method in brief: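 Vehicle-treated cultures served as reference for growth inhibition of compound-exposed mec2-1 yeast.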
A short description of assay [3]: NCI Yeast Anticancer Drug Screen. Data for the sgs1 mgt1 strain (AID 161).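 Further: 0% = growth of cultures given vehicle only.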 Conditions: S. cerevisiae sgs1 mgt1 strain, at 50.0 µM, stronger effect = higher value. The method in brief: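 Genetically altered yeast, compound exposure, growth inhibition relative to vehicle.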
Assay [4] is described as follows: NCI Yeast Anticancer Drug Screen. Data for the cln2 rad14 strain (AID 165).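 Further: 0% = growth equal to vehicle treated cultures.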 The following applies: S. cerevisiae cln2 rad14 strain, at 50.0 µM, stronger effect = higher value. In a few lines:
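Each compound was tested on cln2 rad14 yeast. Inhibition of growth was calculated against vehicle-exposed controls.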

A short description of assay [5]: NCI Yeast Anticancer Drug Screen. Data for the bub3 strain (AID 167). Conditions: S. cerevisiae bub3 mutant strain, at 50.0 µM, stronger effect = higher value. The method in brief:
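Screening used yeast with an engineered genetic alteration affecting cell cycle control. Compound-exposed cultures were compared with vehicle cultures, and reduced growth was taken as inhibition.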

A short description of assay [6]: NCI Yeast Anticancer Drug Screen. Data for the mlh1 rad18 strain (AID 175). The following applies: S. cerevisiae mlh1 rad18 strain growth inhibition; at 50.0 µM; stronger effect = higher value. The method in brief:
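Vehicle-treated cultures served as the reference for growth inhibition in a yeast strain carrying DNA damage repair alterations exposed to each compound.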

For `C=C1CCC(OC(C)=O)C2(C)C(OC(C)=O)CC3OC3(C)C2C(OC(C)=O)C2C(C)C(=O)OC2C1Cl` (stereo not given), the growth inhibition was 3.2% in assay [1]; -20.8% in assay [2]; 1.55% in assay [3]; 6.45% in assay [4]; 3% in assay [5]; 4.8% in assay [6].

As to `Cc1nc2ccccc2o1`, the growth inhibition in assay [1] was 19.9%; in assay [2], 39.5%; in assay [3], 13.1%; in assay [4], 14.9%; in assay [5] it was -1.6%; in assay [6] it was -10.4%.

For `CC(C)(C)OC(=O)NC(Cc1ccc(O)cc1)C(=O)NC(CCCCN)C(=O)NC(Cc1ccc(O)cc1)C(=O)NC(CCCCN)C(=O)ON1C(=O)CCC1=O` (stereo not given) (Boc-YKYK-OSu; configuration not given here), the growth inhibition was -12.2% in assay [1]; -15.5% in assay [2]; -6.7% in assay [3]; 29.1% in assay [4]; -2.8% in assay [5]; 4.45% in assay [6].

`O=[N+]([O-])c1ccc(Nc2ccccc2)c([N+](=O)[O-])c1`: the growth inhibition in assay [1] is 2.4%; in assay [2] it was -12.8%; in assay [3], -1.4%; in assay [4], -32.2%; in assay [5], -7.05%; in assay [6], 8.5%.

As for `NC1=NS(=O)(=O)Nc2nc(-c3ccc([N+](=O)[O-])cc3)[nH]c21`, the growth inhibition in assay [1] was -43%; in assay [2], -45.8%; in assay [3] it was -53%; in assay [4] it was -22.4%; in assay [5], -38.2%; in assay [6], -45%.

As to `OCCCCCCOc1ccc(-c2cc(-c3ccccn3)nc(-c3ccccn3)c2)cc1`, the growth inhibition in assay [1] was 52%; in assay [2], 67.5%; in assay [3] it was 68.9%; in assay [4], 64.9%; in assay [5], 70.5% (active); in assay [6], 65.5%.

In the case of `Cn1nc2c(c1-c1ccncc1)CCc1ccccc1-2`, the growth inhibition in assay [1] was 3.9%; in assay [2] it was 65.3%; in assay [3] it was 36%; in assay [4], -3.55%; in assay [5] it was 66.1%; in assay [6], 24.6%.

`O=[N+]([O-])c1ccc(/C=C(/c2ccc([N+](=O)[O-])o2)S(=O)(=O)C(Cl)(Cl)Cl)cc1`: the growth inhibition in assay [1] is 96.7% (active); in assay [2], 97.2% (active); in assay [3], 98.3% (active); in assay [4] it was 97.1% (active); in assay [5], 90.1% (active); in assay [6] it was 97.8% (active).

Regarding `CC1=C(C(=O)O)C(C)CC(=O)N1` (stereo not given), the growth inhibition in assay [1] was 5.15%; in assay [2], -3.4%; in assay [3], -8.25%; in assay [4] it was -12.4%; in assay [5], 1.2%; in assay [6], 7.9%.

On to `Cc1cc(N=Nc2ccc(S(=O)(=O)O)c3ccccc23)ccc1O`, for which the growth inhibition in assay [1] is -33.6%; in assay [2], 9.75%; in assay [3], -5.1%; in assay [4], -66.1%; in assay [5] it was 12.9%; in assay [6] it was -5.6%.

Consider `CCCC(P(c1ccccc1)c1ccccc1)P(=O)(c1ccccc1)c1ccccc1` (stereo not given), for which the growth inhibition in assay [1] was 62.7%; in assay [2], 39.2%; in assay [3], 39.1%; in assay [4], 24.9%; in assay [5], 59.4%; in assay [6], 29.1%.

With `C/C(=C\CNc1ncnc2c1ncn2C1CCCCO1)COP(=O)(O)O` (stereo not given), the growth inhibition in assay [1] is 19.6%; in assay [2], 6.4%; in assay [3], 19.6%; in assay [4], 22.2%; in assay [5] it was -4.8%; in assay [6], 27.9%.

With `CC(=O)OC/C=C(\C)CC(/C=C(C)/C=C/C1=C(C)CCCC1(C)C)S(=O)(=O)c1ccccc1` (stereo not given), the growth inhibition is 35.5% in assay [1]; 9.4% in assay [2]; -6.15% in assay [3]; 2.05% in assay [4]; 0.2% in assay [5]; -5.15% in assay [6].

As for `O=C(O)c1ccc(OCCOc2ccccc2)c(Cl)c1`, the growth inhibition in assay [1] was 31%; in assay [2], 74.8% (active); in assay [3], 61.3%; in assay [4], 40.2%; in assay [5] it was 63.6%; in assay [6] it was 61%.

With `CCOC(=O)/C(Cc1nc2ccccc2[nH]c1=O)=N\O`, the growth inhibition was -0.5% in assay [1]; 9.95% in assay [2]; 5.65% in assay [3]; 50.4% in assay [4]; -4.45% in assay [5]; 7.7% in assay [6].

In the case of `COc1cccc(NC(=O)Nc2ccccc2Cl)c1`, the growth inhibition in assay [1] was -13.2%; in assay [2] it was 8.1%; in assay [3] it was -3.25%; in assay [4], -19.2%; in assay [5], -1.3%; in assay [6], -32.6%.

In the case of `CCCCCCCCCCCCCCCCCC(=O)OC(C(O)C=O)C(O)C(O)CO` (stereo not given), the growth inhibition is 12.6% in assay [1]; 16.3% in assay [2]; 22.2% in assay [3]; 23.9% in assay [4]; -5.55% in assay [5]; 45.8% in assay [6].

Consider `O=C(O)c1ccccc1C(=O)Cc1ccccc1`, for which the growth inhibition in assay [1] is -14.7%; in assay [2] it was -19%; in assay [3], -6.7%; in assay [4] it was -16%; in assay [5] it was -29.6%; in assay [6], -9.6%.

Consider `CCOC1(C)OC2OC(COC(c3ccccc3)(c3ccccc3)c3ccccc3)C(OC(=O)c3ccccc3)C(OC(=O)c3ccccc3)C2O1` (stereo not given), for which the growth inhibition in assay [1] was -3.5%; in assay [2], 14%; in assay [3], 4.05%; in assay [4], -9.4%; in assay [5] it was -5.9%; in assay [6], 29.6%.

Turning to `CC(=O)OC(C)C(=O)OCC1OC(OC(=O)C(C)OC(C)=O)C(OC(=O)C(C)OC(C)=O)C(OC(=O)C(C)OC(C)=O)C1OC(=O)C(C)OC(C)=O` (stereo not given), the growth inhibition is 7.6% in assay [1]; -13.8% in assay [2]; -10.6% in assay [3]; -42.4% in assay [4]; -12.1% in assay [5]; 7.95% in assay [6].
